Results taken from PubChem BioAssay AID2012 (Sanford-Burnham Center for Chemical Genomics, 2009).
Among all 290,000 compounds or so, about 2,700 (0.93%) were called active. The rule behind the calls is not given here. Many of the other results were omitted from the sample, so actives are more common in it than they were.

Molecular target: Eukaryotic translation initiation factor 4H (Homo sapiens) (UniProt Q15056)
Experiment: human eIF4H binding inhibitors, primary screen, translation initiation inhibitor project, biochemical, uHTS, fluorescence polarization (AID 2012);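 note: calls also rest on retests at 20 µM and on dose response follow-up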
Settings: eIF4H fluorescence polarization binding assay, stronger effect = higher value

Structure (SMILES)	inhibition (at 35 µM)	inhibition (confirmation average, at 20 µM)
Cc1ccc(CS(=O)(=O)CCC(=O)NCc2ccc(F)cc2)cc1	-4.5% (inactive)	–
O=C(NNS(=O)(=O)c1ccc(F)cc1)c1ccc([N+](=O)[O-])cc1Cl	-5.4% (inactive)	–
CS(=O)(=O)c1ccc2c(c1)SC1=NC(=O)/C(=C/c3ccco3)C(=N)N12	93.9% (active)	–
O=C(N/N=C\C1CC=CCC1)c1ccc(Br)o1 (configuration not stated)	-1.2% (inactive)	–
CC1CCC2(CC1)NC(=O)N(CC(=O)c1ccc3c(c1)OCO3)C2=O (configuration not stated)	-5.1% (inactive)	–
CC[C@]1(c2ccccc2OC)C(=O)N(C(=O)OC)N1C(=O)OC	2.4% (inactive)	–
CN1/C(=c2/s/c(=C3/C(=O)N(c4ccccc4)NC3=Nc3ccccc3)n(C)c2=O)C(C)(C)c2ccccc21	75.5% (active)	–
Cc1cc(=O)oc(C)c1C(=O)NCc1ccc(F)cc1	0.5% (inactive)	–
COC(=O)c1cc(CNC(=O)CC(C)c2ccccc2)ccc1OC (configuration not stated)	-2% (inactive)	–
CC(C)(C)C1C/C(=C/c2ccco2)C(=O)/C(=C/c2ccco2)C1 (configuration not stated)	71.6% (active)	82.6%
O=C(Nc1nonc1-c1ccc(Cl)cc1)c1ccco1	-12.8% (inactive)	–
Cc1ccc(C(=O)c2coc3ccc(O)c(CN(C)C)c23)cc1	-10.3% (inactive)	–
Cc1cc(/C=C2\SC(=Nc3ccc(N4CCOCC4)cc3)N(C)C2=O)c(C)n1-c1cccnc1	2.5% (inactive)	–
CCCC(=O)N1CCc2[nH]c3ccccc3c2C1	-0.2% (inactive)	–
COCc1ccc(CN2CCC(Oc3ccc(C(=O)NCc4ccccn4)cc3)CC2)o1	-2.5% (inactive)	–
COc1ccc(-c2cc(C(=O)N(C)Cc3ccc(OC)c(OC)c3OC)c3ccccc3n2)cc1OC	10.7% (inactive)	–
O=S(=O)(c1ccc(Br)cc1)c1nc(-c2ccccc2)oc1N1CCOCC1	-5.9% (inactive)	–
Cc1c2cnn(CC(=O)NCCCN3CC(C)CC(C)C3)c(=O)c2c(C)n1Cc1ccc(Cl)cc1 (configuration not stated)	-3.1% (inactive)	–
Cc1nc(N2CCOCC2)sc1C(=O)NN	0.1% (inactive)	–
CCC(NC(=O)C1CCCC1)c1ccc(C)cc1 (configuration not stated)	-4.3% (inactive)	–
O=C(Nc1ccc(F)cc1)c1ccc(S(=O)(=O)NCc2cccnc2)cc1	10.1% (inactive)	–
CCOc1ccc(N(CC(=O)NCC2CCCO2)S(=O)(=O)c2ccc(C)cc2)cc1 (configuration not stated)	11.5% (inactive)	–
COc1ccc(N2C(=O)C3CCCN3C2c2cccc(OC)c2)cc1 (configuration not stated)	-6.3% (inactive)	–
O=C1CCCC(O)=C1N=Nc1ccc2ncsc2c1	69.2% (active)	94.3%
O=C(Nc1ccccc1)/C(=C\c1ccco1)NC(=O)c1ccco1	26.2% (inactive)	–
